Results as given in publication PMC4336329 (PLoS ONE, 2015).
About 14,000 (4.5%) of roughly 310,000 compounds showed an effect of 50% or more. The effect is printed as a negative number. Shown is part of a subset that was picked to be rich in strong results.

target: human ether-à-go-go-related gene (hERG) potassium channel (human, UniProt Q12809); assay: primary screen, population patch clamp on CHO cells stably expressing hERG; higher = less effect of the substance
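Note: peak tail current of the secondary pulse compared with the same well before compound.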

Chain of human ether-à-go-go-related gene (hERG) potassium channel (Q12809 whole entry, looked up): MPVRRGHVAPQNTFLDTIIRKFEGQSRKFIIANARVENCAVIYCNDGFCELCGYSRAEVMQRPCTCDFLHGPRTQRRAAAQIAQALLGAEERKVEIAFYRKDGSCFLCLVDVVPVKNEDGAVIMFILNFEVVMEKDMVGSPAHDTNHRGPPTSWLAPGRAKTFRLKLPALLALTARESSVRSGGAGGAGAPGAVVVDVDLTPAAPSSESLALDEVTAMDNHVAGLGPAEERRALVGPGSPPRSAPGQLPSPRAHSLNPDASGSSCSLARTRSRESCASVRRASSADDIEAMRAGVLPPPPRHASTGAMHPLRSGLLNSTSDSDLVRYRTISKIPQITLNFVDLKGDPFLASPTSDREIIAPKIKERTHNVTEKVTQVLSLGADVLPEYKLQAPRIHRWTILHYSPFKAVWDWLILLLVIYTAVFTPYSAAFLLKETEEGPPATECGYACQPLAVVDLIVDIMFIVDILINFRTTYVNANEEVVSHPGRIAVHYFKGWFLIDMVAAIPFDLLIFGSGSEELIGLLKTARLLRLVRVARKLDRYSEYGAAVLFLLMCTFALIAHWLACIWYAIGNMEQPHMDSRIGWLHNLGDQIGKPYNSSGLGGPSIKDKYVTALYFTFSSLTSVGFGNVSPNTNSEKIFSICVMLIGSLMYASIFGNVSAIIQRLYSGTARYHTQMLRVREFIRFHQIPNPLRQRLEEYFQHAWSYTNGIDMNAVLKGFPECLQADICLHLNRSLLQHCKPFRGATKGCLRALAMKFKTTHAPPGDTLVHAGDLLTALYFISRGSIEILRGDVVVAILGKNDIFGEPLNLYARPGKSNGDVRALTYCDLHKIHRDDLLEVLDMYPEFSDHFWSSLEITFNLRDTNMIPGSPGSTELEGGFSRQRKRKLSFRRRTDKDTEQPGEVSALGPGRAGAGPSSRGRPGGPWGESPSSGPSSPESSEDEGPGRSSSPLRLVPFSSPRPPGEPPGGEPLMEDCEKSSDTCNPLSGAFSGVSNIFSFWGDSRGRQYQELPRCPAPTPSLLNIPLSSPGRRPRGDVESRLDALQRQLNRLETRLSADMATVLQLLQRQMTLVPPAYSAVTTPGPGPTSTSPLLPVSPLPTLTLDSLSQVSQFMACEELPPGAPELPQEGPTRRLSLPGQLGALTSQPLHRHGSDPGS

First: CCCCC1C2=C(CC(C)(C)CC2=O)OC2=C1C(=O)CC(C)(C)C2
Second: CCOc1ccc(N2C(=O)CC(NCC3CCCO3)C2=O)cc1 (centres unmarked)
The “hERG current change (%, negative = inhibition) at 10uM” value of the first is lower: -9.48% for the first, 2.22% for the second.

Compared with CC(C)(C)C1=C(C#N)C(c2cccnc2)C(C#N)=C(N)O1 (centres unmarked), COc1ccccc1Cc1nc(-c2cccnc2)no1 is higher in “hERG current change (%, negative = inhibition) at 10uM” value: 4.42% for the first, 14.8% for the second.

Going from COc1cc(CCN)ccc1O.Cl to COc1cc(C2NC(=S)NC(c3ccccc3)=C2C(C)=O)ccc1O (centres unmarked), the “hERG current change (%, negative = inhibition) at 10uM” value rises from 15.1% to 15.4%.

Going from COP(=O)(OC)C(Nc1ccccc1)c1ccccc1 (centres unmarked) to O=C(Nc1ccccc1)C(c1ccccc1)c1ccccc1, the “hERG current change (%, negative = inhibition) at 10uM” value rises from 11.4% to 15.1%.

Going from COc1ccc(N2CCCC2)c(NC(=O)COc2ccccc2Cl)c1 to COc1ccc(C2Nc3ccccc3C(=O)N2NC(C)=O)c(OC)c1 (centres unmarked), the “hERG current change (%, negative = inhibition) at 10uM” value falls from 14.8% to 14.3%.

Compared with O=C(N/C(=C/C=C/c1ccccc1)C(=O)N1CCCCC1)c1ccc([N+](=O)[O-])cc1, O=C(N/C(=C\c1ccc([N+](=O)[O-])cc1)C(=O)N1CCCCC1)c1ccccc1 is lower in “hERG current change (%, negative = inhibition) at 10uM” value: -72.8% for the first, -76.9% for the second.

Compared with CC(=O)Nc1ccc(C(=O)N/C(=C/c2ccccc2)C(=O)N2CCCCC2)cc1, O=C(N/C(=C/c1ccccc1)C(=O)N1CCCCC1)c1ccccc1 is higher in “hERG current change (%, negative = inhibition) at 10uM” value: 4.57% for the first, 29.9% for the second.

Compared with O=C(N/C(=C\c1ccccc1)C(=O)N1CCOCC1)c1ccccc1Br, O=C(N/C(=C/c1cccc([N+](=O)[O-])c1)C(=O)N1CCOCC1)c1ccccc1Br is lower in “hERG current change (%, negative = inhibition) at 10uM” value: 17.9% for the first, -7.05% for the second.

Going from CN1CCN(C(=O)/C(=C/c2ccc([N+](=O)[O-])cc2)NC(=O)c2ccccc2)CC1 to CN1CCN(C(=O)/C(=C/c2cccc([N+](=O)[O-])c2)NC(=O)c2ccccc2)CC1, the “hERG current change (%, negative = inhibition) at 10uM” value rises from -81.5% to -72.6%.

First: CN1CCN(C(=O)/C(=C\c2cccc([N+](=O)[O-])c2)NC(=O)c2cccs2)CC1
Second: O=C(N/C(=C\c1cccc([N+](=O)[O-])c1)C(=O)N1CCCCC1)c1cccs1
The “hERG current change (%, negative = inhibition) at 10uM” value of the first is lower: -25.4% for the first, 7.93% for the second.

Compared with O=C(N/C(=C\c1ccc([N+](=O)[O-])cc1)C(=O)N1CCCCC1)c1ccccc1Br, O=C(N/C(=C/c1cccc([N+](=O)[O-])c1)C(=O)N1CCCC1)c1ccccc1 is higher in “hERG current change (%, negative = inhibition) at 10uM” value: -59.4% for the first, -46% for the second.

First: CN1CCN(C(=O)/C(=C/c2ccccc2Cl)NC(=O)c2ccccc2)CC1
Second: COc1cc(/C=C(/NC(=O)c2ccccc2)C(=O)N2CCN(C)CC2)c([N+](=O)[O-])cc1OC
The “hERG current change (%, negative = inhibition) at 10uM” value of the first is lower: -10.8% for the first, 9.52% for the second.

Going from CC1CCN(C(=O)CCc2nnc(-c3ccccc3)o2)CC1 to CCCCOc1ccc(C(=O)N/C(=C/C=C/c2ccccc2)C(=O)N2CCOCC2)cc1, the “hERG current change (%, negative = inhibition) at 10uM” value rises from -5.83% to -5.66%.

Compared with O=C(NNc1ccc([N+](=O)[O-])cc1)C12CC3CC(CC(C3)C1)C2, CC(=O)Nc1ccc(OCc2cccc([N+](=O)[O-])c2)cc1 is lower in “hERG current change (%, negative = inhibition) at 10uM” value: 19.5% for the first, 8.84% for the second.

Compared with Cc1onc(-c2ccccc2Cl)c1C(=O)Oc1cc(N)n(S(=O)(=O)c2ccc(F)cc2)n1, CC(NC(=O)c1nn(C)c(=O)c2ccccc12)c1ccc(F)cc1 (centres unmarked) is lower in “hERG current change (%, negative = inhibition) at 10uM” value: -3.48% for the first, -3.84% for the second.

First: Cc1ccn2c(C(=O)CSc3ccc(Cl)cc3)c(C)nc2c1
Second: [Cl-].[NH3+]CCCn1c(C(=O)c2ccc(Cl)cc2)c2ccc([N+](=O)[O-])cc2[n+]1[O-]
The “hERG current change (%, negative = inhibition) at 10uM” value of the first is higher: 7.28% for the first, -63.8% for the second.

First: O=C(N/C(=C/C=C\c1ccccc1)C(=O)N1CCOCC1)c1ccc(Br)cc1
Second: O=C(N/C(=C/C=C/c1ccccc1)C(=O)N1CCOCC1)c1ccccc1Cl
The “hERG current change (%, negative = inhibition) at 10uM” value of the first is lower: -64.1% for the first, -16.6% for the second.

First: O=C(N/C(=C\c1ccccc1)C(=O)N1CCCCCC1)c1ccccc1
Second: O=C(c1cccc(S(=O)(=O)N2CCOCC2)c1)N(CCc1ccccc1)Cc1ccccc1
The “hERG current change (%, negative = inhibition) at 10uM” value of the first is higher: 15.2% for the first, -55.4% for the second.

Compared with Cc1cc(C(=O)OCC(=O)Nc2cccc(S(N)(=O)=O)c2)c2ccccc2n1, CN(C)S(=O)(=O)c1cccc(COC(=O)c2ccc(Cl)cc2O)c1 is lower in “hERG current change (%, negative = inhibition) at 10uM” value: -4.62% for the first, -7.36% for the second.

Going from CCOCCCNC(=O)c1ccc2nc(-c3ccc(OC)c(OC)c3)c(-c3ccc(OC)c(OC)c3)nc2c1 to COc1ccc(-c2oc3ccc(-c4cc(OC)c(OC)c(OC)c4)cc3c2-c2ccc(OC)cc2)cc1, the “hERG current change (%, negative = inhibition) at 10uM” value rises from 6.99% to 13.6%.

First: NC(=O)CCCn1c(C(=O)c2ccc(Cl)cc2)c2ccc([N+](=O)[O-])cc2[n+]1[O-]
Second: Cc1ccc(C(=O)c2c3ccc([N+](=O)[O-])cc3[n+]([O-])n2CCCC(N)=O)cc1
The “hERG current change (%, negative = inhibition) at 10uM” value of the first is lower: -74.1% for the first, -36.6% for the second.

First: COc1ccc(C(=O)c2c3ccc([N+](=O)[O-])cc3[n+]([O-])n2CCC[NH3+])cc1.[Cl-]
Second: NC(=O)CCCn1c(C(=O)c2cc(Cl)c(N)c(Cl)c2)c2ccc([N+](=O)[O-])cc2[n+]1[O-]
The “hERG current change (%, negative = inhibition) at 10uM” value of the first is lower: -47.4% for the first, -30.9% for the second.

Compared with NC(=O)CCn1c(C(=O)c2cccc([N+](=O)[O-])c2)c2ccccc2[n+]1[O-], NC(=O)c1ccccc1NC(=O)c1ccc2c(c1)OCO2 is higher in “hERG current change (%, negative = inhibition) at 10uM” value: 4.25% for the first, 5.14% for the second.

Compared with CC(=O)Oc1c(Cl)c(N2CCOCC2)c(OC(C)=O)c2ccccc12, O=C(NCc1ccccc1)c1ccc(F)c(S(=O)(=O)N2CCOCC2)c1 is higher in “hERG current change (%, negative = inhibition) at 10uM” value: -25.2% for the first, -17.4% for the second.

Going from CCN(Cc1ccccc1)C(=O)c1cccc(S(=O)(=O)N2CCN(Cc3ccccc3)CC2)c1 to CC1CN(S(=O)(=O)c2cccc(C(=O)N(CCc3ccccc3)Cc3ccccc3)c2)CC(C)O1 (centres unmarked), the “hERG current change (%, negative = inhibition) at 10uM” value rises from -19.6% to -7%.

First: Cc1csc(N2CCN(c3cc4c(cc3Cl)nc(-c3ccncc3)n4CCCN3CCCC3)CC2)n1
Second: Cc1ccc(-c2csc(N3CCN(c4cc5c(cc4Cl)nc(-c4ccncc4)n5CCN4CCCCC4)CC3)n2)cc1
The “hERG current change (%, negative = inhibition) at 10uM” value of the first is lower: -64.8% for the first, 10.5% for the second.

Compared with Cc1ccc(-c2csc(N3CCN(c4cc5c(cc4Cl)nc(-c4ccncc4)n5CCOCCO)CC3)n2)cc1, Cc1cccn2c(=O)c3cc(C(=O)NC4CCCC4)c(=N)n(Cc4ccc(F)cc4)c3nc12 is lower in “hERG current change (%, negative = inhibition) at 10uM” value: 4.81% for the first, -68.2% for the second.

First: Cc1n[nH]c(=S)n1-c1cccc(Cl)c1
Second: Cc1cccc2c(N)c3c(nc12)N(C)CC3.O=C(O)C(=O)O
The “hERG current change (%, negative = inhibition) at 10uM” value of the first is higher: 19.7% for the first, -23.1% for the second.

First: Cc1nnc(N2C(=O)C(O)=C(C(=O)c3ccco3)C2c2cccc3ccccc23)s1 (centres unmarked)
Second: Cc1cccn2c(=O)c3cc(C(=O)NC4CCCCC4)c(=N)n(Cc4ccccc4)c3nc12
The “hERG current change (%, negative = inhibition) at 10uM” value of the first is higher: -0.387% for the first, -74.6% for the second.

Going from Cc1cccn2c(=O)c3cc(C(=O)NC4CCCCC4)c(=N)n(Cc4ccc(F)cc4)c3nc12 to Cc1cccn2c(=O)c3cc(C(=O)NC4CCCCCC4)sc3nc12, the “hERG current change (%, negative = inhibition) at 10uM” value rises from -77.1% to 9.51%.

First: Cc1cccn2c(=O)c3cc(C(=O)NC4CCS(=O)(=O)C4)n(Cc4ccccc4)c3nc12 (centres unmarked)
Second: CC1=C(C#N)C(=O)N(C2CCS(=O)(=O)C2)C(=O)/C1=C\c1ccco1 (centres unmarked)
The “hERG current change (%, negative = inhibition) at 10uM” value of the first is lower: -4.36% for the first, 7.81% for the second.

Going from Nc1ccc(C(=O)Nc2cccc(NC(=O)c3ccc(N)cc3)c2)cc1 to O=C(c1ccc(F)c(S(=O)(=O)N2CCOCC2)c1)N(CCc1ccccc1)Cc1ccccc1, the “hERG current change (%, negative = inhibition) at 10uM” value falls from 17.7% to -68.3%.

First: Cn1c(=O)c(=O)n(C)c2cc(S(=O)(=O)CCC(=O)Nc3ccc(F)cc3)ccc21
Second: O=C(c1cc(S(=O)(=O)N2CCOCC2)ccc1F)N(CCc1ccccc1)Cc1ccccc1
The “hERG current change (%, negative = inhibition) at 10uM” value of the first is higher: -2.6% for the first, -4.37% for the second.

First: CS(=O)(=O)N1CCN(CC2CC3C=CC2C3)CC1.O=C(O)C(=O)O (centres unmarked)
Second: Cc1ccc2nc3c(c(N)c2c1)CCN3C.O=C(O)C(=O)O
The “hERG current change (%, negative = inhibition) at 10uM” value of the first is higher: 5.01% for the first, -33.1% for the second.

Going from CCOc1ccc(N2C(=O)C3C(c4ccc(O)cc4)NC(CCSC)(C(=O)OC)C3C2=O)cc1 (centres unmarked) to O=C(c1cccc(S(=O)(=O)N2CCOCC2)c1)N(CCO)Cc1ccccc1, the “hERG current change (%, negative = inhibition) at 10uM” value falls from -12.3% to -19.8%.

First: CCCOC(=O)c1ccccc1C(=O)OCCC
Second: CCCCCCCCNC(=O)CCNC(=O)c1ccc(C(C)(C)C)cc1
The “hERG current change (%, negative = inhibition) at 10uM” value of the first is lower: -3.24% for the first, 8% for the second.

Going from CCc1nc2cc([N+](=O)[O-])c([N+](=O)[O-])cc2[nH]1 to O=[N+]([O-])c1ccc(-c2cnc(NO)nc2)cc1, the “hERG current change (%, negative = inhibition) at 10uM” value falls from -14.5% to -28%.

Compared with CCc1cc2c(=O)n(CC(=O)NC3CCCCC3)cnc2s1, Cc1cc(Br)c2nc3c(c(C(=O)O)c2c1)CCCCC3 is lower in “hERG current change (%, negative = inhibition) at 10uM” value: 4.86% for the first, 4.41% for the second.

First: Cc1ccc(C)c2c(N)c3c(nc12)CCCCC3.O=C(O)c1cncc(Br)c1
Second: CN1CCCCc2c1nc1ccccc1c2N.O=C(O)c1cncc(Br)c1
The “hERG current change (%, negative = inhibition) at 10uM” value of the first is lower: -88.4% for the first, -82.5% for the second.

Going from O=C(O)c1cncc(Br)c1 to CC(C)(C)NC(=O)C(=O)NNC(=O)c1cccc(F)c1, the “hERG current change (%, negative = inhibition) at 10uM” value falls from 27.3% to 18.1%.
